Experimental data as given in PubChem BioAssay (NCATS).
Records with an inconclusive call do not appear. Where a call stands in place of a potency, no number is given. Activity calls are given as the source filed them. Calls follow the shape of the dose curve; as a rule, active = well fitted curve in the direction sought with a large enough effect; inconclusive = small, poorly fitted or top-dose-only effect, or another doubt; inactive = no such curve, though single readings can be large; an effect the other way counts as inactive or inconclusive.

Test: Quantitative High-Throughput drug screen in 47 multiple myeloma cell lines against the NCATS MIPE library collection: MOLP8_DSMZ cell viability assay (AID 1918977); also: nearly all actives have a fitted effect of over 45% in size
Conditions: MOLP8 myeloma viability, CellTiter-Glo ATP luminescence, 48 h; series mostly up to 45.8 µM
Outline: (§1)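 500 cells/well per myeloma line exposed to pinned MIPE 4.0 compounds for 48 h at 37 °C, 5% CO2. Viability read as ATP by CellTiter-Glo luminescence, normalised to DMSO-only (100%) and media-only (0%) wells.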
Potency is read from the fitted curve at half-maximal effect.

| Structure (SMILES) | Potency |
| --- | --- |
| C#CCN(C)CC1=Cc2ccccc2Oc2ccccc21 | inactive |
| OC[C@H]1O[C@@H](OCCc2ccc(O)cc2)[C@H](O)[C@@H](O)[C@H]1O | inactive |
| CC=C(C(=CC)c1ccc(O)cc1)c1ccc(O)cc1 | inactive |
| CCCCC[C@H](O)C=C[C@H]1[C@H](O)CC(=O)[C@H]1CC=CCCCC(=O)O | 16.6 µM (active) |
| Cc1ccc(S(=O)(=O)Nc2nc3ccccc3nc2Nc2ccc3nsnc3c2)cc1 | 6.45 µM (active) |
| CCC=CC[C@H]1C(=O)CC[C@@H]1CC(=O)OC | inactive |
| COC(=O)N1CCN(Cc2cccc(NC(=O)Nc3ccc(C)nc3)c2F)CC1 | inactive |
| OCCn1cc(-c2ccc3c(c2)CCC3=NO)c(-c2ccncc2)n1 | 0.0662 µM (active) |
| C[C@]12C=CC(=O)C=C1CC[C@@H]1[C@@H]2[C@@H](O)C[C@@]2(C)[C@@H]1CC[C@]2(O)C(=O)CO | 0.0743 µM (active) |
| CCCCOCCOc1nc(-c2ccc(C(=O)O)c(F)c2)sc1C | inactive |
| CC(C)(CO)[C@@H](O)C(=O)NCCC(=O)O | inactive |
| NC[C@H]1O[C@H](O[C@@H]2[C@@H](O)[C@@H](O[C@H]3O[C@H](CO)[C@@H](O)[C@H](N)[C@@H]3O)[C@H](N)C[C@@H]2N)[C@H](O)[C@@H](O)[C@H]1O | inactive |
| CCn1c(-c2nonc2N)nc2cncc(CNC3CCNCC3)c21 | 14.8 µM (active) |
| CC(=O)OCC(=O)[C@@]1(O)CC[C@H]2[C@@H]3CCC4=CC(=O)C=C[C@]4(C)[C@@H]3[C@@H](O)C[C@@]21C | 2.35 µM (active) |
| CCCCCCOC(=O)N=C(N)c1ccc(NCc2nc3cc(C(=O)N(CCC(=O)OCC)c4ccccn4)ccc3n2C)cc1 | 20.9 µM (active) |

Test: Quantitative High-Throughput drug screen in 47 multiple myeloma cell lines against the NCATS MIPE library collection: NCIH929_DSMZ cell viability assay (AID 1918978); also: nearly all actives have a fitted effect of over 35% in size
Conditions: NCI-H929 myeloma viability, CellTiter-Glo ATP, 48 h; series mostly up to 45.8 µM
Outline: as §1

| Structure (SMILES) | Potency |
| --- | --- |
| CCCCC(C=O)NC(=O)C(CC(C)C)NC(=O)OCc1ccccc1 (centres undefined) | 20.9 µM (active) |
| C#CCN(C)CC1=Cc2ccccc2Oc2ccccc21 | inactive |
| O=C(NCCCCN1CCOCC1)c1cc2ccccc2o1 | inactive |
| Oc1ccc(C=Cc2cc(O)cc(O)c2)cc1 | inactive |
| Cc1ccc(NC(=O)c2ccc(CN3CCN(C)CC3)cc2)cc1Nc1nc(-c2cccnc2)cs1 | 23.5 µM (active) |
| N[C@@H](CC(=O)N1CCn2c(nnc2C(F)(F)F)C1)Cc1cc(F)c(F)cc1F | inactive |
| Fc1ccc(C(c2ccc(F)cc2)N2CCN(CC=Cc3ccccc3)CC2)cc1 | 18.7 µM (active) |
| CN(C)CCCNC(=O)c1ccc(-c2cc(O)c3ncccc3c2)cc1 | 23.5 µM (active) |
| CC=C(C(=CC)c1ccc(O)cc1)c1ccc(O)cc1 | inactive |
| O=C(O)Cc1cccc(OCCCN(Cc2cccc(C(F)(F)F)c2Cl)CC(c2ccccc2)c2ccccc2)c1 | 18.7 µM (active) |
| CCCCC[C@H](O)C=C[C@H]1[C@H](O)CC(=O)[C@H]1CC=CCCCC(=O)O | 16.6 µM (active) |
| C[C@H](c1ccc(F)cc1CCCC(=O)O)N(c1cc(F)ccc1F)S(=O)(=O)c1ccc(Cl)cc1 | 6.62 µM (active) |
| Cc1ccc(S(=O)(=O)Nc2nc3ccccc3nc2Nc2ccc3nsnc3c2)cc1 | 7.24 µM (active) |
| CCC=CC[C@H]1C(=O)CC[C@@H]1CC(=O)OC | inactive |
| CN(C)c1nc(Cc2ccc(NC(=O)c3ccc(C(F)(F)F)cc3)cc2)nc(N(C)C)c1CC(=O)O | inactive |
| COC(=O)N1CCN(Cc2cccc(NC(=O)Nc3ccc(C)nc3)c2F)CC1 | inactive |
| OCCn1cc(-c2ccc3c(c2)CCC3=NO)c(-c2ccncc2)n1 | 20.9 µM (active) |
| C[C@]12C=CC(=O)C=C1CC[C@@H]1[C@@H]2[C@@H](O)C[C@@]2(C)[C@@H]1CC[C@]2(O)C(=O)CO | 2.35 µM (active) |
| CCCCOCCOc1nc(-c2ccc(C(=O)O)c(F)c2)sc1C | inactive |
| CC(C)(CO)[C@@H](O)C(=O)NCCC(=O)O | inactive |
| O=C(CC12CC3CC(CC(C3)C1)C2)Nc1cccc2nc(NCCNCCO)ccc12 | 2.35 µM (active) |
| NC[C@H]1O[C@H](O[C@@H]2[C@@H](O)[C@@H](O[C@H]3O[C@H](CO)[C@@H](O)[C@H](N)[C@@H]3O)[C@H](N)C[C@@H]2N)[C@H](O)[C@@H](O)[C@H]1O | inactive |
| CC(=O)OCC(=O)[C@@]1(O)CC[C@H]2[C@@H]3CCC4=CC(=O)C=C[C@]4(C)[C@@H]3[C@@H](O)C[C@@]21C | 0.187 µM (active) |
| COc1cc2nccc(Oc3ccc(NC(=O)Nc4ccc(F)cc4F)c(F)c3)c2cc1OC | inactive |
| O=C(O)CCNc1cc(N2CCc3ccccc3CC2)nc(-c2ccccn2)n1 | inactive |
| CN[C@H]1[C@@H](O[C@@H]2[C@H](O[C@@H]3[C@@H](O)[C@@H](O)[C@@H](N=C(N)N)[C@@H](O)[C@@H]3N=C(N)N)O[C@H](C)[C@@]2(O)C=O)O[C@@H](CO)[C@@H](O)[C@H]1O | inactive |

Test: Quantitative High-Throughput drug screen in 47 multiple myeloma cell lines against the NCATS MIPE library collection: OCIMY1_PLB cell viability assay (AID 1918979); also: nearly all actives have a fitted effect of over 35% in size
Conditions: OCI-MY1 myeloma viability, CellTiter-Glo ATP, 48 h; series mostly up to 45.8 µM
Outline: as §1

| Structure (SMILES) | Potency |
| --- | --- |
| CCCCC(C=O)NC(=O)C(CC(C)C)NC(=O)OCc1ccccc1 (centres undefined) | inactive |
| C#CCN(C)CC1=Cc2ccccc2Oc2ccccc21 | inactive |
| O=C(NCCCCN1CCOCC1)c1cc2ccccc2o1 | inactive |
| Oc1ccc(C=Cc2cc(O)cc(O)c2)cc1 | inactive |
| CNc1nc(Nc2ccc(C(=O)N3CCOCC3)cc2OC)ncc1Cl | inactive |
| N[C@@H](CC(=O)N1CCn2c(nnc2C(F)(F)F)C1)Cc1cc(F)c(F)cc1F | inactive |
| Fc1ccc(C(c2ccc(F)cc2)N2CCN(CC=Cc3ccccc3)CC2)cc1 | inactive |
| COc1c(C)c2c(c(O)c1CC=C(C)CCC(=O)O)C(=O)OC2 | 13.2 µM (active) |
| CC=C(C(=CC)c1ccc(O)cc1)c1ccc(O)cc1 | inactive |
| O=C(O)Cc1cccc(OCCCN(Cc2cccc(C(F)(F)F)c2Cl)CC(c2ccccc2)c2ccccc2)c1 | inactive |
| CCCCC[C@H](O)C=C[C@H]1[C@H](O)CC(=O)[C@H]1CC=CCCCC(=O)O | inactive |
| Cc1cc2c(cc1C1(c3ccc(C(=O)O)cn3)CC1)C(C)(C)CCC2(C)C | 0.0015 µM (active) |
| CCC=CC[C@H]1C(=O)CC[C@@H]1CC(=O)OC | inactive |
| COC(=O)N1CCN(Cc2cccc(NC(=O)Nc3ccc(C)nc3)c2F)CC1 | inactive |
| C[C@]12C=CC(=O)C=C1CC[C@@H]1[C@@H]2[C@@H](O)C[C@@]2(C)[C@@H]1CC[C@]2(O)C(=O)CO | inactive |
| CC(C)(CO)[C@@H](O)C(=O)NCCC(=O)O | inactive |
| CC(=O)OCC(=O)[C@@]1(O)CC[C@H]2[C@@H]3CCC4=CC(=O)C=C[C@]4(C)[C@@H]3[C@@H](O)C[C@@]21C | inactive |
| O=C(O)CCNc1cc(N2CCc3ccccc3CC2)nc(-c2ccccn2)n1 | inactive |
